This is a sample that favours compounds with a hit; in the whole collection about 1.2% have one here.
TRb-SRC2 inh: disrupts binding of human TR beta to SRC2 | TRbeta-SRC2 peptide binding, fluorescence polarization; receptor liganded with 1 µM T3 | Potency, µM (doses to about 106 µM), inactives show at the highest dose activity change, negative = inhibition, usual class: inhibitors | 280,000 tested, 0.065% active;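 also: potency is read from the fitted curve at half-maximal effect; plate controls were bound peptide for no effect and peptide without receptor for full effect; nearly all actives have a fitted effect of over 50% in size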
Target sequence (P10828 whole entry, looked up): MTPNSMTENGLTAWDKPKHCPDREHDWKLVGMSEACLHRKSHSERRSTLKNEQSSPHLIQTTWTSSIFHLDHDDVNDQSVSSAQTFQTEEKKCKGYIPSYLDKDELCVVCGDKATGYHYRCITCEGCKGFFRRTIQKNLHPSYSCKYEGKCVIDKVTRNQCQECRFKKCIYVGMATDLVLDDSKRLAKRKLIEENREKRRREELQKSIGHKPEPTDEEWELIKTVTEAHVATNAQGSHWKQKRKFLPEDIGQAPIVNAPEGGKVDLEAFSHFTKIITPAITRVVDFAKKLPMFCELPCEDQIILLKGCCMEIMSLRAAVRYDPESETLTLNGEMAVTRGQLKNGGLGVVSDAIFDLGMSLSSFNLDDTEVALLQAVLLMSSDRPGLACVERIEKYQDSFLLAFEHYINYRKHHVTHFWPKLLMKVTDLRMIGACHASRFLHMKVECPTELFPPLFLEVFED
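Fluorescence polarization of 20 nM Texas Red SRC2 peptide (20-aa NR interaction domain) bound to 0.6 uM human TRb ligand-binding domain, with 1 uM T3, after 5 hr at ambient temperature; inhibition seen as decreased polarization.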
GCN5L2 inh: GCN5L2 (KAT2A) acetyltransferase inhibition | 390,000 tested, 0.21% active | Q92830 | Potency, µM (titrated, usually from 58.9 µM), inactives show at the top dose activity change, negative = inhibition, hits mostly inhibitors | GCN5L2 HAT assay, ThioGlo1 CoA-SH fluorescence | AID 504327; also: potency is read from the fitted curve at half-maximal effect; % is scaled to controls: 0 for no effect and ±100 for the full control effect
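Preincubate 20nM GCN5L2 with compound 15 min, RT → add 50uM ThioGlo1 + 75uM H3(1-25) + 70uM acetyl-CoA → read fluorescence 0 and 20 min. Primary qHTS; fluorescent artifacts likely.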
TR SRC2 fluor cs: alters Texas Red total fluorescence, flagging assay interference; 280,000 tested, 0.29% active; Potency, µM (series often up to 106 µM), without a hit: at the highest dose fluorescence change, negative = quenching; TRb/SRC2 Texas Red total fluorescence interference; AID 1479; active = well fitted curve in either direction with a large enough effect; inconclusive = small, poorly fitted or top-dose-only effect; also: potency is read from the fitted curve at half-maximal effect; % is scaled to controls: 0 for no effect and ±100 for the full control effect
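Human TRβ ligand-binding domain (0.6 uM) and Texas Red SRC2 peptide (20 nM) in Tris buffer with 1 uM T3 and 5% DMSO were incubated with pinned compound for 5 hr at ambient temperature. Total fluorescence was computed as S + 2P (555/632 nm).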
RGS12 GoLoco inh: inhibitors of human Gai1-RGS12 GoLoco interaction (red fluorophore) | Gai1:RGS12 GoLoco peptide FP, rhodamine, 10 min | Potency, µM (highest dose often 61.6 µM), for inactives: at the top dose activity, negative = inhibition, hits mostly inhibitors | AID 880 | 230,000 tested, 0.44% active; active = well fitted inhibition curve with a large enough effect, not every such curve was filed as active; inactive = no such curve, though single readings can be large or run the other way; also: potency is read from the fitted curve at half-maximal effect; % is scaled to controls: 0 for no effect and ±100 for the full control effect; nearly all actives have a fitted effect of over 30% in size
Target sequence (P63096 whole entry, looked up): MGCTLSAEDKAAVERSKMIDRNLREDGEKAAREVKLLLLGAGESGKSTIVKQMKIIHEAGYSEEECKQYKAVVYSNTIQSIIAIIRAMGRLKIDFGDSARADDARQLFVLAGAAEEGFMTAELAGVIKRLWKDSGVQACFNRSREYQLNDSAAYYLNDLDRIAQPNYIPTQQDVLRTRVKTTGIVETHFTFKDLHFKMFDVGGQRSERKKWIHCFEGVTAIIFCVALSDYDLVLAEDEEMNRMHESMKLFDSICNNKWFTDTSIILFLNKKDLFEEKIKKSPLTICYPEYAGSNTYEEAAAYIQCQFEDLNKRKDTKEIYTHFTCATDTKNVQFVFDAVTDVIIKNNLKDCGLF
VDR inh: vitamin D3 receptor (human) inhibition. P11473. VDR-SRC2-3 peptide fluorescence polarization, 2 h. Potency, µM, for inactives: max response, negative = inhibition, actives largely listed as inhibitors. 400,000 tested, 0.93% active. AID 504847; also: potency is read from the fitted curve at half-maximal effect; % is scaled to controls: 0 for no effect and ±100 for the full control effect
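Fluorescence polarization assay of small-molecule disruption of VDR binding to coregulator peptide SRC2-3. Compounds and controls pin-transferred, then read after 2 h incubation at ambient room temperature.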
USP1 UbRho: validation of human USP1/UAF1 inhibitors; shares compounds with VDR inh; Ub-Rhodamine cleavage, fluorescence kinetic read; Potency, µM (doses to about 56.8 µM), for the others: at the top dose activity change, negative = inhibition, usual class: inhibitors; 50 tested, 50% active; AID 540327
VDR confirm: confirmation of human vitamin D receptor inhibitors | shares compounds with VDR inh | VDR-coactivator inhibition assay, qHTS confirmation | Potency, µM, most hits filed as inhibitors | 840 tested, 89% active | AID 602199; also: potency is read from the fitted curve at half-maximal effect
VDR FP: confirmation of human VDR-coactivator binding inhibitors, fluorescein label. AID 602200. 840 tested, 48% active. shares compounds with VDR inh. Potency, µM (top dose mostly 57.1 µM), without a hit: at the top dose activity change, negative = inhibition, actives largely listed as inhibitors. VDR-coactivator binding, fluorescein fluorescence polarization; also: potency is read from the fitted curve at half-maximal effect
VDR bla reporter: inhibits human VDR in beta-lactamase reporter cells; shares compounds with VDR inh; VDR beta-lactamase reporter cells, FRET ratio; cells co-treated with VDR agonist LG190178; Potency, µM (series often up to 46.1 µM), without a hit: at the highest dose activity change, negative = inhibition, usual class: inhibitors; 840 tested, 23% active; also: potency is read from the fitted curve at half-maximal effect; % is scaled to controls: 0 for no effect and ±100 for the full control effect
VDR viability: counter-screen for vitamin D receptor inhibitors: cytotoxicity | cytotoxicity counter-screen, cell viability, qHTS | 840 tested, 18% active | AID 602204 | Potency, µM (doses to about 48.3 µM), inactives show at the top dose activity change, negative = cytotoxicity, hits mostly cytotoxic | shares compounds with VDR inh;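 also: potency is read from the fitted curve at half-maximal effect; plate controls were DMSO for no effect and high-concentration cycloheximide for full effect; nearly all actives have a fitted effect of over 75% in size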
The depositor's hits bear a star; u = inconclusive; x = not tested or not shown; [ ] = remark or other dose. Unless noted, calls follow the shape of the dose curve; as a rule, active = well fitted curve in the direction sought with a large enough effect; inconclusive = small, poorly fitted or top-dose-only effect, or another doubt; inactive = no such curve, though single readings can be large; an effect the other way counts as inactive or inconclusive.

SMILES | TRb-SRC2 inh | GCN5L2 inh | TR SRC2 fluor cs | RGS12 GoLoco inh | VDR inh | VDR confirm | VDR FP | VDR bla reporter | VDR viability | others
CCOC(=O)c1sc(NC(=O)C(C)C)c(C#N)c1C | -4% | -2% | -2% | 14% | 28µM* | 3.8* | u | -8% | -4%
Cc1oc2c(c1C(=O)c1ccc(Cl)cc1)C(=O)C(=O)c1ccccc1-2 | u | u | -2% | 5% | u | 3.5* | 3.5µM* | 2.9µM* | 3.8µM*
Cc1cccc(NC(=S)NCc2cccs2)c1 | 2% | -19% | -2% | -3% | -7% | x | x | x | x
CCOc1cc(/C=C2\C(=O)ON=C2c2ccccc2)cc(Br)c1O | x | 1% | x | x | 25µM* | 3.8* | 179% | u | -11%
Cc1ccc(-c2c(C3C4C=CCC(C)C4C(=O)N3Cc3ccccc3)ccc3ccccc23)cc1 (configuration not stated) | 3% | x | 0% | x | -16% | x | x | x | x
CCOc1cc(C(Nc2cc(C)ccn2)c2ccc3cccnc3c2O)ccc1OC (configuration not stated) | -28%[1.83 µM] | -12% | -69%[1.83 µM] | x | 22µM* | 7.1* | 3.5µM* | -5% | u
CSc1ccc(/C=C/C(=O)c2c(O)cc(C)oc2=O)cc1 | x | u | x | x | u | 5.3* | 152% | u | u
CC(C)(C)CC(C)(C)c1cc(O)c(O)c(CN2CCCCC2)c1 | x | x | x | -28%[14.2 µM] | x | x | x | x | x
Cc1c(C(=O)Nc2nc(-c3ccccn3)cs2)oc2ccccc12 | x | -2% | x | x | 89µM* | 21* | -13% | u | u
COc1cc(/C=C2\C(=O)ON=C2c2ccccc2)cc(Cl)c1O | 17% | -9% | 3% | 163% | 45µM* | 5.3* | 199% | u | -28%
Cc1cc(C)nc(S/C=C/C(=O)c2ccccc2F)n1 | -7% | -11% | -3% | 7% | u | 2* | 1.6µM* | 16µM* | 17µM*
COc1ccc(NC(=O)/C(Cl)=C(/Cl)S(=O)(=O)Cc2ccc(C)cc2)cn1 | 5% | -6% | 3% | 4% | 16µM* | 19* | 13µM* | 5.8µM* | 21µM*
Cn1c(=O)[nH]c(=O)c2c1nc(Br)n2CCCc1ccccc1 | 1% | 2% | -3% | 12% | x | x | x | x | x
Ic1ccc(N2CCN(Cc3c[nH]c4ncccc34)CC2)cc1 | 1% | u | -28% | -7% | u | x | x | x | x | USP1 UbRho=u
COc1ccc(OC)c2c1C(=O)C(Cl)=C(Cl)C2=O | 4% | 13µM* | -2% | 0.45µM* | 22µM* | 8.4* | u | 1.6µM* | 5.2µM*
CCOC(=O)c1c(C)oc2c1c1c(c3ccccc32)OCN(Cc2cccnc2)C1 | -6% | -12% | -2% | 14% | u | 11* | 7.9µM* | 4% | u
Fc1ccc(CNc2ncnc3onc(-c4ccc(F)cc4)c23)cc1 | -7% | -4% | -3% | x | 13% | x | x | x | x
O=C1C=C(c2ccccc2)C(=O)N1Nc1ccccc1 | -4% | -10% | 1% | 0% | u | 5.6* | 7.9µM* | 21µM* | u
COc1ccccc1/C=C1\CCCC2=C1Nc1nnnn1C2c1ccccc1OC (configuration not stated) | 6% | -9% | 2% | -7% | u | u | u | u | -4%
Cc1noc(C)c1-c1nc(NCc2cccnc2)c2ccccc2n1 | 4% | -8% | -1% | -6% | u | x | x | x | x
Cc1ccc(NN2C(=O)C=C(c3ccc(Cl)cc3)C2=O)cc1 | -8% | 1% | -3% | 10% | 50µM* | u | u | u | u
CC1(C)C(=O)NC2=C1C(=O)C(=O)c1ccccc12 | u | 12% | -27% | -13% | 45µM* | x | x | x | x | USP1 UbRho=0.83µM*
CN(CC(=O)NCc1ccccc1)S(=O)(=O)c1ccc2[nH]c3c(c2c1)CCCC3 | -4% | -13% | 0% | x | 11% | x | x | x | x
Cc1cc(NS(=O)(=O)c2ccc(NC(=O)CSc3nc4sc(C(=O)O)c(C)c4c(=O)[nH]3)cc2)no1 | -12% | -2% | -6% | 5% | -27% | x | x | x | x
CN(C)c1ccc(/C=C/c2c([N+](=O)[O-])c(=O)n(C)c(=O)n2C)cc1 | x | -1% | x | x | -4% | x | x | x | x
SMILES | TRb-SRC2 inh | GCN5L2 inh | TR SRC2 fluor cs | RGS12 GoLoco inh | VDR inh | VDR confirm | VDR FP | VDR bla reporter | VDR viability | others
O=C(/C=C/c1ccccc1F)c1cccc([N+](=O)[O-])c1 | -5% | 3% | -6% | 0% | 13µM* | 2.5* | 1.6µM* | 26µM* | 0%
O=C(NCc1ccccc1)[C@]1(C(F)(F)F)C[C@H](CCC2CCCCC2)CCCO1 | -4% | x | 0% | x | -16% | x | x | x | x
Cc1ccccc1OCCCN1CCCC1 | 3% | -6% | -1% | 2% | 0% | x | x | x | x
Cc1ccc2c(-c3csc(N)n3)c[nH]c2c1 | x | -26% | x | x | x | x | x | x | x
O=C(c1ccc2c(=O)n(CC3CCCO3)c(=S)[nH]c2c1)N1CCN(C(=O)c2ccco2)CC1 (configuration not stated) | x | x | x | x | 2% | x | x | x | x
COc1cc(/C=C2\C(=O)ON=C2c2ccccc2)cc(Br)c1O | x | 4% | x | x | 25µM* | 3.8* | 175% | u | -21%
CC(C)CNc1nc2ncnc(N)c2[nH]1 | x | x | x | 4%[14.2 µM] | x | x | x | x | x
O=C(O)c1ccc(Oc2nc3ccccc3s2)cc1 | x | x | x | 4%[14.2 µM] | -2% | x | x | x | x
C[N@+]1(CCC(=O)c2ccccc2)CC[C@H]2CC[C@H](C2)C1 | x | x | x | -32%[14.2 µM] | x | x | x | x | x
CCCCN1CCC[C@H]1CNC(=O)c1cc(C#N)c2ccccc2c1OC | -1% | -17% | -4% | x | 5% | x | x | x | x
O=c1[nH]c(/C=C/c2ccc(Cl)cc2Cl)c([N+](=O)[O-])c(=O)[nH]1 | x | -24% | x | x | 18µM* | 4.7* | u | -16% | 21%
CO/S(=N\S(=O)(=O)c1ccc(Cl)cc1)c1ccc([N+](=O)[O-])cc1 (configuration not stated) | x | -12% | x | x | u | x | x | x | x
N#Cc1c(Nc2ccccc2)s[nH]c1=O | 1% | -5% | -4% | 7% | u | 7.5* | 8% | 10% | -16%

Compound activity from PubChem BioAssay.
